Test [1] can be described thus: Wnt pathway potentiators raising nuclear beta-catenin – imaging, WNT3A-conditioned medium, mouse C2C12, NPC library, primary screen (AID 1117326; in the data active means nuclear beta-catenin stimulation mostly above about 4.2%, no sharp cut-off; inactive means mostly below about 10%; further: reference of the scale not given here). As to conditions: stronger effect = higher value.
Test [2] in a line: stimulators of insulin release from INS-1E, primary screen, cell-based, 5 mM glucose, NPC library (AID 1117329;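 active means compound raises insulin release from rat beta cells at 5 mM glucose, no numeric limit stated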; further: reference of the scale not given here). As to conditions: rat INS-1E insulin secretion, at 10 µM, stronger effect = higher value.
The nature of test [3]: growth inhibition of GSK3B-pretreated HCT116 cells – cell-based, CellTiter-Glo, 0.2 to 20 µM (AID 1117336;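 active means compounds lowering colon cancer cell viability after pretreatment blocking the GSK3B kinase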). The settings on record: HCT116 viability after GSK3B inhibitor, at 20 µM, stronger effect = higher value. Background: Cellular ATP, detected with luciferase, serves as a proxy for viable cell number.
Test [4] in a line: inhibition of endothelial tube formation, primary screen, imaging, VEGF stimulated, CD31 staining, tube area, NPC library (AID 1117340;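 active means compound that reduces growth-factor-driven endothelial tube area in a mixed cell culture, no cutoff stated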). The settings on record: VEGF-stimulated ADSC/ECFC co-culture, at 10 µM, stronger effect = higher value.
Test [5] is described as follows: GLP1 release stimulators, primary, NCI-H716, NPC library (AID 1117341;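 active means compound raises GLP1 secretion from the human gut endocrine cells, with no numeric limit stated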; further: reference of the scale not given here). As to conditions: NCI-H716 cells, at 10 µM, stronger effect = higher value.
Test [6] in a line: HCT116 colon cancer cell growth inhibition, primary screen, CellTiter-Glo luminescence, NPC library (AID 1117342;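 active means compounds that lower survival of HCT116 colon cancer cells in the luminescence readout, no numeric limit stated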). As to conditions: at 20 µM (top of the series).
Test [7] in a line: reduced SW480 viability measured with CellTiter-Glo, NPC library, primary (AID 1117343). As to conditions: CellTiter-Glo luminescence; at 20 µM (top of the series).
The nature of test [8]: NPC library primary testing for decreased DLD-1 cell viability via CellTiter-Glo (AID 1117346;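 active means compounds that lower survival of DLD-1 colon cancer cells in the luminescence readout, no cutoff given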). As to conditions: DLD-1 viability, CellTiter-Glo luminescence; at 20 µM (top of the series).

Activity calls are given as the source filed them.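 How the source made its calls, unless noted: active means compounds that lower viability of the colon cancer cells in the luminescence readout, with no numeric limit stated; inactive means the rest.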

In the case of `CC(C)=CCC/C(C)=C/CC/C(C)=C/C(=O)OCC(=O)[C@@]1(O)CC[C@H]2[C@@H]3CCC4=CC(=O)C=C[C@]4(C)[C@H]3[C@@H](O)C[C@@]21C`, the nuclear beta-catenin stimulation is -1% (inactive) in test [1] (at 10 µM) and 0% in test [1] (stimulation, at 2 µM). In addition, the insulin secretion stimulation in test [2] is -2% (inactive). In test [3], the viability decrease was 92.3% (active). Moreover, the tube area decrease in test [4] was 107% (active). Further, in test [5], the GLP1 secretion stimulation was -0.8% (inactive). Further, the inhibition of viability in test [6] was 98.2% (active). Besides, the viability decrease (inhibition) in test [7] was 86.2% (active); in test [8] it was 88.5% (active).

In the case of `COC(=O)C1=C(C)NC(C)=C(C(=O)OCCc2ccc(N3CCN(C(c4ccccc4)c4ccccc4)CC3)cc2)C1c1cccc([N+](=O)[O-])c1` (stereo not given), the nuclear beta-catenin stimulation in test [1] (at 10 µM) was 2.5% (inactive); in test [1] (stimulation, at 2 µM) it was 0.7%. Further, the insulin secretion stimulation in test [2] is 0% (inactive). For the same molecule, in test [3], the viability decrease is 14.1% (inactive). Also, the tube area decrease in test [4] was 44.2% (active). For the same molecule, the GLP1 secretion stimulation in test [5] is -3.4% (inactive). Also, the inhibition of viability in test [6] was 32.3% (inactive). Also, the viability decrease (inhibition) was 39.1% (inactive) in test [7] and -1.2% (inactive) in test [8].

`CCCCCCCCCCCCCC[N+](C)(C)C`: the nuclear beta-catenin stimulation was 61.2% (active) in test [1] (at 10 µM) and 7.5% in test [1] (stimulation, at 2 µM). The insulin secretion stimulation in test [2] was -0.2% (inactive). Further, in test [3], the viability decrease was 101% (active). Further, in test [4], the tube area decrease was 110% (active). In test [5], the GLP1 secretion stimulation was 29.7% (active). Also, the inhibition of viability in test [6] is 101% (active). The viability decrease (inhibition) in test [7] is 122% (active); in test [8] it was 103% (active).

With `CC(C)(Oc1ccc(Cl)cc1)C(=O)OCCCOC(=O)C(C)(C)Oc1ccc(Cl)cc1`, the nuclear beta-catenin stimulation was 0.7% (inactive) in test [1] (at 10 µM) and 2.2% in test [1] (stimulation, at 2 µM). In addition, in test [2], the insulin secretion stimulation was 0.5% (inactive). Also, in test [3], the viability decrease was 11% (inactive). Further, in test [4], the tube area decrease was 2.3% (inactive). Moreover, the GLP1 secretion stimulation in test [5] was -0.1% (inactive). The inhibition of viability in test [6] is 5.6% (inactive). Further, the viability decrease (inhibition) in test [7] is 8.9% (inactive); in test [8], 4% (inactive).

With `O=C(OCc1ccccc1)c1ccc(O)cc1`, the nuclear beta-catenin stimulation was 4.1% (inactive) in test [1] (at 10 µM) and -0.1% in test [1] (stimulation, at 2 µM). The insulin secretion stimulation in test [2] was 0.1% (inactive). Further, in test [3], the viability decrease is -24.5% (inactive). Further, the tube area decrease in test [4] was -8.2% (inactive). In addition, the GLP1 secretion stimulation in test [5] is 0.1% (inactive). The inhibition of viability in test [6] is 16.1% (inactive). The viability decrease (inhibition) in test [7] was 12.9% (inactive); in test [8], 14.4% (inactive).

Turning to `Cc1cn([C@@H]2O[C@H](CO)[C@@H](O)[C@H]2F)c(=O)[nH]c1=O`, the nuclear beta-catenin stimulation in test [1] (at 10 µM) is -2.3% (inactive); in test [1] (stimulation, at 2 µM), -0.8%. The insulin secretion stimulation in test [2] is 0.3% (inactive). Moreover, in test [3], the viability decrease was 26.6% (inactive). In test [4], the tube area decrease is -11.7% (inactive). Also, in test [5], the GLP1 secretion stimulation is -3% (inactive). In addition, the inhibition of viability in test [6] was 4.6% (inactive). For the same molecule, the figures for the viability decrease (inhibition) in test [7] and in test [8] were 3.1% (inactive) and 6.8% (inactive), respectively.

Take `NC(=O)NNc1ccccc1`: the nuclear beta-catenin stimulation was 3.2% (inactive) in test [1] (at 10 µM) and 0.7% in test [1] (stimulation, at 2 µM). In addition, the insulin secretion stimulation in test [2] was -1.9% (inactive). Besides, the viability decrease in test [3] was -9.75% (inactive). For the same molecule, the tube area decrease in test [4] is 16% (inactive). Further, in test [5], the GLP1 secretion stimulation was 1.4% (inactive). Besides, the inhibition of viability in test [6] was -3% (inactive). Further, the viability decrease (inhibition) in test [7] is 30.5% (inactive); in test [8], 7.45% (inactive).

For `CN1C(CSCC(F)(F)F)Nc2cc(Cl)c(S(N)(=O)=O)cc2S1(=O)=O` (stereo not given), the nuclear beta-catenin stimulation is -0.4% (inactive) in test [1] (at 10 µM) and -1.1% in test [1] (stimulation, at 2 µM). Besides, the insulin secretion stimulation in test [2] was 6.7% (inactive). Moreover, in test [3], the viability decrease is -2.8% (inactive). Further, the tube area decrease in test [4] was -10.7% (inactive). The GLP1 secretion stimulation in test [5] is 1.3% (inactive). Besides, the inhibition of viability in test [6] is 30.1% (inactive). Besides, the viability decrease (inhibition) in test [7] was -4.4% (inactive); in test [8], -7.1% (inactive).

As for `CCCOC(=O)c1ccc(N)cc1`, the nuclear beta-catenin stimulation was -0.1% (inactive) in test [1] (at 10 µM) and 0.3% in test [1] (stimulation, at 2 µM). In addition, the insulin secretion stimulation in test [2] was -1.5% (inactive). In addition, the viability decrease in test [3] was -4.45% (inactive). Also, the tube area decrease in test [4] is 4.9% (inactive). Moreover, the GLP1 secretion stimulation in test [5] is -0.1% (inactive). For the same molecule, the inhibition of viability in test [6] was 1.8% (inactive). The viability decrease (inhibition) in test [7] is 110% (active); in test [8] it was 21.4% (inactive).

Turning to `O=C(NCN1CCOCC1)c1cnccn1`, the nuclear beta-catenin stimulation in test [1] (at 10 µM) was 1.4% (inactive); in test [1] (stimulation, at 2 µM), 0.7%. Further, in test [2], the insulin secretion stimulation is 0.2% (inactive). Further, the viability decrease in test [3] is 15.3% (inactive). Besides, the tube area decrease in test [4] is 7.8% (inactive). The GLP1 secretion stimulation in test [5] was -2.9% (inactive). Also, the inhibition of viability in test [6] was 29.4% (inactive). Moreover, the viability decrease (inhibition) was 40.1% (inactive) in test [7] and 8.3% (inactive) in test [8].

In the case of `OCC=Cc1ccccc1`, the nuclear beta-catenin stimulation in test [1] (at 10 µM) was -2.6% (inactive); in test [1] (stimulation, at 2 µM), -1%. Besides, in test [2], the insulin secretion stimulation is 9.1% (inactive). The viability decrease in test [3] is -8.2% (inactive). In test [4], the tube area decrease is 0.4% (inactive). In test [5], the GLP1 secretion stimulation was -1.9% (inactive). Besides, the inhibition of viability in test [6] was -0.4% (inactive). The viability decrease (inhibition) is -0.8% (inactive) in test [7] and -7.9% (inactive) in test [8].

`C[C@@H](O)[C@H](N)C(=O)O`: the nuclear beta-catenin stimulation in test [1] (at 10 µM) was 0.7% (inactive); in test [1] (stimulation, at 2 µM) it was 0.7%. Also, the insulin secretion stimulation in test [2] was -1.9% (inactive). In test [3], the viability decrease is -7.25% (inactive). In test [4], the tube area decrease is -11.2% (inactive). Moreover, the GLP1 secretion stimulation in test [5] was 1.6% (inactive). For the same molecule, the inhibition of viability in test [6] was -31.1% (inactive). Further, the viability decrease (inhibition) in test [7] is 13.3% (inactive); in test [8], 12.6% (inactive).

For `CCN(CC)CC(=O)Nc1c(C)cccc1C(=O)OC`, the nuclear beta-catenin stimulation in test [1] (at 10 µM) is 0% (inactive); in test [1] (stimulation, at 2 µM), 0.3%. For the same molecule, the insulin secretion stimulation in test [2] is 0.7% (inactive). Also, the viability decrease in test [3] was -3% (inactive). In addition, in test [4], the tube area decrease is 27.1% (inactive). Also, the GLP1 secretion stimulation in test [5] is 4.8% (inactive). The inhibition of viability in test [6] is -7.9% (inactive). Moreover, the values for the viability decrease (inhibition) in test [7] and in test [8] were -13.2% (inactive) and -17.2% (inactive), respectively.

For `COc1cc(C=C2CCC/C(=C\c3ccc(O)c(OC)c3)C2=O)ccc1O`, the nuclear beta-catenin stimulation in test [1] (at 10 µM) is 118% (active); in test [1] (stimulation, at 2 µM), 4.1%. Moreover, in test [2], the insulin secretion stimulation was 11.1% (inactive). In test [3], the viability decrease is 99.1% (active). Besides, in test [4], the tube area decrease is 106% (active). In addition, in test [5], the GLP1 secretion stimulation was -3% (inactive). The inhibition of viability in test [6] is 99.5% (active). In addition, the viability decrease (inhibition) in test [7] is 103% (active); in test [8], 101% (active).

`C[C@@H]1CCN(C(=O)[C@H](CCCN=C(N)N)NS(=O)(=O)c2cccc3c2NC[C@H](C)C3)[C@@H](C(=O)O)C1`: the nuclear beta-catenin stimulation in test [1] (at 10 µM) was 0.3% (inactive); in test [1] (stimulation, at 2 µM) it was -0.5%. Moreover, the insulin secretion stimulation in test [2] was 1.35% (inactive). Moreover, the viability decrease in test [3] was -9.7% (inactive). Besides, in test [4], the tube area decrease is -5.4% (inactive). Also, the GLP1 secretion stimulation in test [5] was 1.4% (inactive). The inhibition of viability in test [6] was -3% (inactive). The viability decrease (inhibition) was -23.6% (inactive) in test [7] and 0.9% (inactive) in test [8].
